In PubChem BioAssay AID588689 (Southern Research Specialized Biocontainment Screening …, 2011):
Screen size: about 340,000 compounds; about 1,000 (0.29%) were called active. Rule as the data show it: inconclusive = inhibition above about 29% without an active follow-up result; inactive = below that. Only a sample is shown. Results with a measured potency or affinity are listed apart.

Molecular target: Genome polyprotein (Dengue virus type 2 (strain 16681-PDK53)) (UniProt P29991)
Test: flavivirus cap methylation enzyme inhibition – biochemical, confirmation dose response, primary screen (AID 588689)
Settings: Dengue-2 NS5 methyltransferase capping enzyme assay, at 25 µM, stronger effect = higher value
[1] = measured here: pilot screen replicate inhibition

SMILES	inhibition	inhibition [1]
O=C(COc1ccc([N+](=O)[O-])cc1)NCC(c1cccs1)N1CCOCC1 (centres undefined)	4.32% (inactive)	–
CC(C)(C)OC(=O)N1CCC(CC2CC(c3ccccc3)=NO2)(C(=O)O)CC1 (centres undefined)	-3.93% (inactive)	–
O=S(=O)(Nc1ccccc1N1CCCCC1)c1ccccc1	1.3% (inactive)	–
S=C(Nc1ccc(Br)cc1Cl)N1CCCC1	-2.6% (inactive)	–
COc1ccc(C2=CC(=O)C[C@H](c3ccc(OC)c(OC)c3)C2)cn1	-0.4% (inactive)	–
O=C(O)CN1CCN(Cc2cccc(Cl)c2)C1=O	-1.31% (inactive)	–
CC1(C)CC(=O)C(CC2=C(O)CC(C)(C)CC2=O)C(=O)C1	-33.8% (inactive)	–
CCCC(C1=C(O)CC(C)(C)CC1=O)C1C(=O)CC(C)(C)CC1=O (centres undefined)	-11.2% (inactive)	–
CC(C)c1cc(C(=O)NCc2cccnc2)no1	1.6% (inactive)	–
O=C(NNc1ccccc1[N+](=O)[O-])Nc1ccccc1	-1.39% (inactive)	–
CC1CCc2c(sc3ncnc(SCC(=O)Nc4ccc(C(=O)O)cc4)c23)C1 (centres undefined)	-4.98% (inactive)	–
COc1cc(NC(=O)CSc2ncnc3sc4c(c23)CCCC4)c(C(=O)O)cc1OC	-3.33% (inactive)	–
COCCNC(=O)C(=O)c1c(-c2ccccc2)[nH]c2ccccc12	1.52% (inactive)	–
O=C(Nc1cc(S(=O)(=O)N2CCOCC2)ccc1N1CCCC1)c1ccc2c(c1)S(=O)(=O)c1ccccc1C2=O	-7.41% (inactive)	–
O=C(Nc1ccc(S(=O)(=O)N2CCOCC2)cc1)c1ccc2c(c1)S(=O)(=O)c1ccccc1C2=O	-4.52% (inactive)	–
COCc1nc(-c2cc(Br)ccc2OC)no1	-4.06% (inactive)	–
CCn1c(O)c(C=Nc2ccccc2)oc1=S	-8.34% (inactive)	–
Cc1nc2ccc(NC(=O)c3ccc(Cl)c([N+](=O)[O-])c3)cc2s1	-4.44% (inactive)	–
Cc1nc2ccc(NC(=O)c3ccc([N+](=O)[O-])cc3[N+](=O)[O-])cc2s1	-5.18% (inactive)	–
COc1cccc(NC(=S)N2CCC(c3ccc(C)cc3)C2)c1 (centres undefined)	-1.96% (inactive)	–
COc1ccc(CCNC(=O)c2nnn(CC(=O)Nc3c(C)cc(C)cc3C)c2N)cc1OC	-7.1% (inactive)	–
COc1cc(C(C2C(=O)CC(C)(C)CC2=O)C2C(=O)CC(C)(C)CC2=O)ccc1OC(C)=O	-2.35% (inactive)	–
COc1cc(C(O)C(=O)O)ccc1O (centres undefined)	-7.33% (inactive)	–

SMILES	inhibition	inhibition [1]
CC1(C)CC(=O)C(C(c2ccccc2F)C2C(=O)CC(C)(C)CC2=O)C(=O)C1	22.6% (inactive)	–
CCOc1ccc(CC(=O)C2C(=O)CC(C)(C)CC2=O)cc1OCC	-13.1% (inactive)	–
COc1ccc(NC(=O)c2ccc(COCC(F)(F)F)cc2)cc1OC	-2.91% (inactive)	–
COc1ccc(N2C(=O)CC(C)(C)CC2=O)cc1OC	0% (inactive)	–
COc1cc(NC(=O)c2ccc(COCC(F)(F)F)o2)cc(OC)c1OC	0% (inactive)	–
O=C(/C=C1\SC(=O)NC1=O)Nc1ccc(F)cc1	0% (inactive)	–
Cc1cc(Br)ccc1NC(=O)CNC(=O)CSc1n[nH]c(N)n1	-4.68% (inactive)	–
O=C(COC(=O)c1cc(Cl)ccc1O)Nc1cc(C(F)(F)F)ccc1N1CCOCC1	-3.11% (inactive)	–
CCCN1Cc2cccc(C(=O)NCCc3cccc(C)c3)c2C1=O	3.25% (inactive)	–
COc1cc(NC2=CC(=O)CC(C)(C)C2)cc(OC)c1OC	1.61% (inactive)	–
COc1cc(C2CC(=O)OC3=C2C(=O)CC(C)(C)C3)cc(OC)c1OC (centres undefined)	2.26% (inactive)	–
CCOc1ccc(S(=O)(=O)NC(C)(C)C)cc1-c1nc2c(C(C)(C)C)nn(C)c2c(=O)[nH]1	-2.73% (inactive)	–
Cc1cc[n+](-c2ccccc2)c2ccccc12	-10.7% (inactive)	–
O=C(CSCc1c(F)cccc1Cl)NCc1ccco1	-1.37% (inactive)	–
CCN(CC)S(=O)(=O)c1ccc(C(=O)NCC2CCCCC2)cc1	2.49% (inactive)	–
O=C(Nc1ccc(F)cc1)c1cc2cc(Cl)ccc2[nH]1	1.32% (inactive)	–
COc1ccc(-c2ccc(SCC(=O)N3CC(=O)Nc4ccccc43)nn2)cc1	-4.15% (inactive)	–
CCn1cc(/C=C/C(=O)NCc2c(C)nn(C)c2C)cn1	-7.26% (inactive)	–
O=C1NC(=O)/C(=C/c2cccc(O)c2)N1	1.96% (inactive)	–
C(=N\n1cnnc1)/c1cccc(OCCOc2ccccc2)c1	-9.55% (inactive)	–
Cc1ccc(OCCN2C(=O)c3ccccc3C2=O)c(C)c1	1.61% (inactive)	–
O=C1NC(=S)N/C1=C/c1ccc2ccccc2c1	5.93% (inactive)	2.73%
O=C1NC(=S)S/C1=C\c1ccc2ccccc2c1	-15.5% (inactive)	–

SMILES	inhibition	inhibition [1]
COc1ccccc1OCCCOc1cccc(/C=C2\SC(=O)NC2=O)c1	-1.96% (inactive)	6.37%
CNC(=O)NC(=O)CSc1nc2cc(C(=O)OC)ccc2c(=O)n1-c1ccccc1	-2.77% (inactive)	–
COc1ccc2nc(C)cc(SCC(NC(C)=O)C(=O)OC(C)C)c2c1 (centres undefined)	0.78% (inactive)	–
COc1ccccc1C(=O)Nc1ncc2c(n1)CC(c1ccco1)CC2=O (centres undefined)	-1.36% (inactive)	–
O=C(NCc1ccccn1)c1cc(S(=O)(=O)N2CCCCCC2)ccc1Cl	1.3% (inactive)	–
COc1cc(C(=O)O/N=C2\C=CC(=O)C(C)=C2)cc(OC)c1OC	-39% (inactive)	–
Oc1ccc(/C=N/N2CCN(C3c4ccccc4-c4ccccc43)CC2)cc1	-2.06% (inactive)	–
COc1ccc(OC)c2c1CCC2=O	0% (inactive)	–
COc1ccc(N)c2c1C(=O)c1ccccc1C2=O	-1.95% (inactive)	–
CCOc1ccc(S(=O)(=O)N2CCCCC2)cc1NC(=O)C1COc2ccccc2O1 (centres undefined)	1.45% (inactive)	–
O=C(NCc1ccccc1)c1cnc(Cl)c(Cl)c1	-7.44% (inactive)	–
COC(=O)c1ccc(COc2cccnc2[N+](=O)[O-])cc1	0% (inactive)	–
O=C(N/N=C/c1cccc(Cl)c1)C1CCCC1	0% (inactive)	–
Cc1ccc(C(=O)Nc2ccccc2C(=O)O)cc1S(=O)(=O)Nc1ccccc1	3.97% (inactive)	–
O=C(Nc1ccccc1C(=O)O)c1cccc(F)c1	3.35% (inactive)	–
Cc1ccc(C(=O)Nc2ccc(O)cc2C(=O)O)cc1	-8.03% (inactive)	–
O=C(Nc1ccccc1C(=O)Nc1ccccc1C(=O)O)c1ccccc1	2.59% (inactive)	–
O=C(Nc1ccccc1C(=O)O)c1ccccc1	-0.69% (inactive)	–
Cc1cccc(C(=O)Nc2ccc(O)cc2C(=O)O)c1	14.3% (inactive)	–
O=C(Nc1ccccc1C(=O)O)c1cccc(S(=O)(=O)Nc2ccc(Br)cc2)c1	22.4% (inactive)	–
CC(=O)Nc1cccc(C(=O)Nc2ccccc2C(=O)O)c1	3.9% (inactive)	–
